Measurements reported in PubChem BioAssay (NCATS).
Results filed as inconclusive are left out. Calls of active or inactive are those of the source. Calls come from the whole dose curve; as a rule, active = well fitted curve in the direction sought with a large enough effect; inconclusive = small, poorly fitted or top-dose-only effect, or another doubt; inactive = no such curve, though single readings can be large; an effect the other way counts as inactive or inconclusive.

Columns and labels:
[1] = qHTS for Inhibitors of Plasmodium falciparum (HB3) proliferation (AID 504318); note: nearly all actives have a fitted effect of over 60% in size; note: potency is the fitted concentration of half-maximal effect
In short: (§1)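 Erythrocytes infected with P. falciparum line (0.3% parasitemia, 2.5% hematocrit final) incubated with compounds 72 h at 37 °C, 5% CO2; SYBR Green lysis buffer added, fluorescence read next day. Normalized to 0.29 uM artemisinin and DMSO.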

[2] = qHTS for Inhibitors of Plasmodium falciparum (7G8) proliferation (AID 504316); note: nearly all actives have a fitted effect of over 65% in size; note: potency is the fitted concentration of half-maximal effect
In short: as §1

[3] = qHTS for Inhibitors of Plasmodium falciparum (CP250) proliferation (AID 504320);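 note: plate controls were DMSO vehicle for no effect and 0.29 µM artemisinin control for full effect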
In short: as §1

[4] = qHTS for Inhibitors of Plasmodium falciparum (GB4) proliferation (AID 504315); note: nearly all actives have a fitted effect of over 50% in size; note: potency is the fitted concentration of half-maximal effect
In short: as §1

[5] = biological target: Ubiquitin carboxyl-terminal hydrolase 1 (Homo sapiens) (UniProt O94782); experiment: Inhibitors of USP1/UAF1: Pilot qHTS (AID 504865);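 note: rhodamine fluorescence freed from ubiquitin-rhodamine substrate followed over time; top concentration of the series differs between compounds; % is set by controls: 0 for no effect and ±100 for the full control effect; nearly all actives have a fitted effect of over 35% in size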
Chain of Ubiquitin carboxyl-terminal hydrolase 1 (Homo sapiens) (O94782 whole entry, looked up): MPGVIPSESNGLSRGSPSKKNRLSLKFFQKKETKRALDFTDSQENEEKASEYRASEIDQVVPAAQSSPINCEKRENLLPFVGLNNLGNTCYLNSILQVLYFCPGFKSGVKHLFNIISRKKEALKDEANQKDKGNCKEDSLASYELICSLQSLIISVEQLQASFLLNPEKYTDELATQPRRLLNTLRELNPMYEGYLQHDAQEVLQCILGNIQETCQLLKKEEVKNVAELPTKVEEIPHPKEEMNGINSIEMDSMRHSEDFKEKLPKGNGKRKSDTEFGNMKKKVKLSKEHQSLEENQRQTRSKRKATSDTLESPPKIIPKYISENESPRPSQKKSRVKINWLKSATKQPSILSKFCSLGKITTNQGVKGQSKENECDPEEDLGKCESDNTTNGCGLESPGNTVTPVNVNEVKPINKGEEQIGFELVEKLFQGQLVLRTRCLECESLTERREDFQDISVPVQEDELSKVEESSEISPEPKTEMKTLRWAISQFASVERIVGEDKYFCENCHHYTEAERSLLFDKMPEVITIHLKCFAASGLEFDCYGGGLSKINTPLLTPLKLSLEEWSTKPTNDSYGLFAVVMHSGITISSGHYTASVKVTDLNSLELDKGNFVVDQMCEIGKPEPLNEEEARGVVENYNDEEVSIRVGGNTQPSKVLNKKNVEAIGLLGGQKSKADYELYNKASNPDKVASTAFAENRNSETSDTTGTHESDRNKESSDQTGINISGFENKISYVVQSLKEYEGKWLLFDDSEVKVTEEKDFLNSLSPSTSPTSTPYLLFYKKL
In short: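 In 50mM HEPES pH 7.8 containing 0.5mM EDTA, 1mM TCEP, 0.1 mg/ml BSA and 0.01% Tween-20, 1nM USP1/UAF1 is exposed to compound for 15 min, then Ub-Rho (150nM final) is added and fluorescence is read over time.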

[6] = biological target: Luciferin 4-monooxygenase (Photinus pyralis) (UniProt P08659); experiment: Biochemical firefly luciferase enzyme assay for NPC (AID 624030);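 note: purified P. pyralis luciferase at 10 nM with luciferin and ATP substrate; 0% = DMSO and -100% = full luciferase inhibition by PTC124 control; nearly all actives have a fitted effect of over 70% in size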
Chain of Luciferin 4-monooxygenase (Photinus pyralis) (P08659 whole entry, looked up): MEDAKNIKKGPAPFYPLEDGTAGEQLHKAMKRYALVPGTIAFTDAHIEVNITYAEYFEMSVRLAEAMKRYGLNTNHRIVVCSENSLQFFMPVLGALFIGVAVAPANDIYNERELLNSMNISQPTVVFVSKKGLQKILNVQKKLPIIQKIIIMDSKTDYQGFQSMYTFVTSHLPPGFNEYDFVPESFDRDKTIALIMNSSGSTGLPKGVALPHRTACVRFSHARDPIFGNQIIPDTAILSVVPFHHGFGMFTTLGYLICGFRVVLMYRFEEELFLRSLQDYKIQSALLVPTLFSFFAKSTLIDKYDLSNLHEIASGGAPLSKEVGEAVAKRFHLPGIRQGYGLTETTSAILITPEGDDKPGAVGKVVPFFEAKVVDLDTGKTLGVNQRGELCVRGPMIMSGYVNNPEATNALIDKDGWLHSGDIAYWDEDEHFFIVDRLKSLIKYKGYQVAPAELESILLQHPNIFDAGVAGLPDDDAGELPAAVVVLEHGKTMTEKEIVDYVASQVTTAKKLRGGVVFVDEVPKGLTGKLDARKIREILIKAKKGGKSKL
In short: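 Direct inhibition of firefly luciferase enzyme (10 nM final, 50 mM Tris Acetate) assessed by luminescence within 5 minutes. Percent activity scaled between DMSO and PTC124 positive control, with concentration-effect curves classified by fit quality and response.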

[7] = qHTS profiling for inhibitors of Plasmodium falciparum proliferation (AID 504749);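 note: 0% = DMSO vehicle and full inhibition = artemisinin control; nearly all actives have a fitted effect of over 60% in size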; conditions: P. falciparum in erythrocytes, SYBR Green DNA, 72 h, at 28.7 µM (top of the series)
In short: (§2)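 Three-day growth assay of blood-stage parasites in erythrocytes (0.3% parasitemia, 2.5% hematocrit) at 37 C, 5% CO2, quantified by SYBR Green DNA staining after overnight detergent lysis.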

ATS189 = experiment: as above; conditions: P. falciparum in erythrocytes, SYBR Green DNA, 72 h; series mostly up to 28.7 µM
In short: as §2

CP185 = experiment: as above; conditions: P. falciparum in erythrocytes, SYBR Green DNA, 72 h; series mostly up to 28.7 µM
In short: as §2

CP201 = experiment: as above; conditions: P. falciparum in erythrocytes, SYBR Green DNA, 72 h; series mostly up to 28.7 µM
In short: as §2

CP238 = experiment: as above; conditions: P. falciparum in erythrocytes, SYBR Green DNA, 72 h; series mostly up to 28.7 µM
In short: as §2

CP252 = experiment: as above; conditions: P. falciparum in erythrocytes, SYBR Green DNA, 72 h; series mostly up to 28.7 µM
In short: as §2

CP265 = experiment: as above; conditions: P. falciparum in erythrocytes, SYBR Green DNA, 72 h; series mostly up to 28.7 µM
In short: as §2

CP286 = experiment: as above; conditions: P. falciparum in erythrocytes, SYBR Green DNA, 72 h; series mostly up to 28.7 µM
In short: as §2

CP305 = experiment: as above; conditions: P. falciparum in erythrocytes, SYBR Green DNA, 72 h; series mostly up to 28.7 µM
In short: as §2

CP325 = experiment: as above; conditions: P. falciparum in erythrocytes, SYBR Green DNA, 72 h; series mostly up to 28.7 µM
In short: as §2

FAB9 = experiment: as above; conditions: P. falciparum in erythrocytes, SYBR Green DNA, 72 h; series mostly up to 28.7 µM
In short: as §2

PC15 = experiment: as above; conditions: P. falciparum in erythrocytes, SYBR Green DNA, 72 h; series mostly up to 28.7 µM
In short: as §2

PC49 = experiment: as above; conditions: P. falciparum in erythrocytes, SYBR Green DNA, 72 h; series mostly up to 28.7 µM
In short: as §2

COCOc1ccc(OC)cc1C(=O)C=Cc1ccc(OC)c(Br)c1
active: Potency [1] 1690 nM

CC(=O)OC[C@H]1O[C@H](C#Cc2ccc(C(C)(C)C)cc2)C=C[C@H]1OC(C)=O
active: Potency [2] 1690 nM

COC(=O)C1=C(C(=O)OC)[C@@H]2N(C)c3ccc(OC)cc3[C@@]23C[C@@H](C(=O)OC)N(S(=O)(=O)c2c(C)noc2C)C3=N1
inactive: Potency [1] | Potency [3]

COC(=O)C1=C(C(=O)OC)[C@@H]2Nc3ccccc3[C@@]23C[C@@H](C(=O)OC)N(C(=O)C2CCC2)C3=N1
inactive: Potency [4] | Potency [3]

CC(N)C(=O)NCC(=O)NC1CSSCC(C(=O)O)NC(=O)C(CO)NC(=O)C(C(C)O)NC(=O)C(Cc2ccccc2)NC(=O)C(C(C)O)NC(=O)C(CCCCN)NC(=O)C(Cc2c[nH]c3ccccc23)NC(=O)C(Cc2ccccc2)NC(=O)C(Cc2ccccc2)NC(=O)C(CC(N)=O)NC(=O)C(CCCCN)NC1=O (stereo not given)
inactive: Potency [5] | Potency [6] | activity, negative = inhibition ([7]; parasite line A) 12% | activity, negative = inhibition ([7]; parasite line B) 4.8% | Potency (ATS189) | Potency (CP185) | Potency (CP201) | Potency (CP238) | Potency (CP252) | Potency (CP265) | Potency (CP286) | Potency (CP305) | Potency (CP325) | Potency (FAB9) | Potency (PC15) | Potency (PC49)

COc1ccc(CN2C=C3C(=O)C(C)(OC(=O)CCc4ccccc4)C(=O)C=C3C=C2c2ccc(C#N)cc2)cc1 (stereo not given)
inactive: Potency [3]

COc1ccc([C@]23Cc4cc(C#N)ccc4[C@H](O2)c2c(cc(-c4ccccc4)oc2=O)O3)cc1
active: Potency [2] 1350 nM
inactive: Potency [3]

C=CCN1C=C2C(=O)C(C)(OC(=O)c3cccs3)C(=O)C=C2C=C1CCCC(=O)OC (stereo not given)
inactive: Potency [4] | Potency [1] | Potency [3]

C[C@@H]1CC[C@H]2C(=O)N(Cc3ccccc3)C[C@H](O)CN2[C@H]1c1ccc(Br)cc1
inactive: Potency [3]

CCN(CC)CCCN1C=C2C(=O)C(C)(OC(=O)c3cccs3)C(=O)C=C2C=C1CCCC(=O)OC (stereo not given)
inactive: Potency [2] | Potency [1] | Potency [3]

CC(=O)OC[C@H]1O[C@H](C#Cc2ccc(C)cc2C)C=C[C@H]1OC(C)=O
inactive: Potency [3]
active: Potency [2] 1690 nM

CCOC(=O)OC[C@H]1O[C@H](C#Cc2ccccc2)C=C[C@H]1OC(=O)OCC
inactive: Potency [3]
active: Potency [2] 1510 nM

CCCCCC(=O)c1cc(CC(C(=O)OC)C(=O)OC)cc2cc(OC)c(OC)cc12
inactive: Potency [4] | Potency [2] | Potency [3]

CNCC(=O)NC(CCCN=C(N)N)C(=O)NC(C(=O)NC(Cc1ccc(O)cc1)C(=O)NC(C(=O)NC(Cc1cnc[nH]1)C(=O)N1CCCC1C(=O)NC(C)C(=O)O)C(C)C)C(C)C (stereo not given)
inactive: Potency [5] | Potency [6] | activity, negative = inhibition ([7]; parasite line A) 15.8% | activity, negative = inhibition ([7]; parasite line B) 17.4% | Potency (ATS189) | Potency (CP185) | Potency (CP201) | Potency (CP238) | Potency (CP252) | Potency (CP265) | Potency (CP286) | Potency (CP305) | Potency (CP325) | Potency (FAB9) | Potency (PC15) | Potency (PC49)

CC(CCN1CCCCc2nc(C)c(C)cc21)=NO[C@@H](C)c1cn([C@H](CO)Cc2ccccc2)nn1
inactive: Potency [4] | Potency [3]

CC(C)Nc1oc(-c2ccccc2)nc1C=Cc1ccccc1
active: Potency [1] 1900 nM
inactive: Potency [3]

C#CCCCON=C1C[C@@H](O)[C@@H](O)[C@@H]2[C@H]3C(=O)N([C@@H](C)c4ccccc4)C(=O)[C@@H]3CC[C@H]12
inactive: Potency [4] | Potency [3]

COC(=O)C1=C(C)N(CCc2cc(OC)c(OC)c(OC)c2)C(=O)N[C@H]1c1ccccc1
inactive: Potency [2] | Potency [3]

COC(=O)C1=C(C(=O)OC)[C@@H]2N(Cc3ccccc3)c3ccccc3[C@@]23C[C@@H](C(=O)OC)N(S(=O)(=O)c2ccc(C)cc2)C3=N1
active: Potency [4] 1690 nM | Potency [1] 1510 nM

COc1ccc([C@]23Cc4cc(OC)c(OC)cc4[C@H](O2)c2c(c4ccccc4oc2=O)O3)cc1
inactive: Potency [4] | Potency [1] | Potency [3]

CCOC(=O)CN1C(=O)N[C@@H](c2cccc(C(F)(F)F)c2)C(C(=O)OC)=C1C
inactive: Potency [4] | Potency [1] | Potency [3]

CC1COc2ccccc2C1=O (stereo not given)
active: Potency [1] 1900 nM

COc1ccc(-c2nc(-c3ccccc3)c(Nc3c(C)cccc3C)o2)cc1
inactive: Potency [3]

CCOC(=O)C(CS)NCCN[C@@H](CS)C(=O)OCC (stereo not given in full)
inactive: Potency [5] | Potency [6] | activity, negative = inhibition ([7]; parasite line A) -2.53% | activity, negative = inhibition ([7]; parasite line B) -3.46% | Potency (ATS189) | Potency (CP185) | Potency (CP201) | Potency (CP238) | Potency (CP252) | Potency (CP265) | Potency (CP286) | Potency (CP305) | Potency (CP325) | Potency (FAB9) | Potency (PC15) | Potency (PC49)

C[C@H]1Cc2c(-c3ccccc3)nc3c(c2CO1)CN(C(=O)NCCc1c[nH]c2ccccc12)CC3
inactive: Potency [2] | Potency [1] | Potency [3]

CCCNC(=O)N1C2=NC(C(=O)OC)=C(C(=O)OC)[C@@H]3N(C)c4ccccc4[C@]23C[C@H]1C(=O)OC
inactive: Potency [2] | Potency [3]

CC(=O)OCC(=O)[C@@]1(O)CCC2C3CCC4=CC(=O)CC[C@]4(C)C3=CC[C@@]21C (stereo not given in full)
inactive: Potency [5] | Potency [6] | activity, negative = inhibition ([7]; parasite line A) 11% | activity, negative = inhibition ([7]; parasite line B) 2.99% | Potency (ATS189) | Potency (CP185) | Potency (CP201) | Potency (CP238) | Potency (CP252) | Potency (CP265) | Potency (CP286) | Potency (CP305) | Potency (CP325) | Potency (FAB9) | Potency (PC15) | Potency (PC49)
